Each structure is given as a SMILES string. The campaign covered roughly 410,000 compounds. About 2,000 (0.49%) were called active. About 8% were inconclusive and are not listed. The entries come from a sample that favours actives as a whole. A number with no mark means an inactive call. Calls follow the shape of the full dose curve; tested in HEK293 reporter line.
Potency is read from the fitted curve at half-maximal effect.

This assay can be described thus: qHTS Assay for Foot and Mouth Disease Virus Antivirals: Primary Screen against the MLPCN compound library. Also: nearly all actives have a fitted effect of over 55% in size. Conditions: FMDV antiviral cell-based qHTS; series mostly up to 57.9 µM; activity, negative = inhibition: at the top concentration.
As to `COc1ccc(/C=N/Nc2ccc(C(=O)O)cc2)cc1Br`, the Potency result is “inactive”.

For the compound `COc1cc(/C=C(/C#N)c2nc3ccccc3[nH]2)ccc1OCC(=O)Nc1ccccc1C`, the “activity, negative = inhibition” value is -31.8%.

As to `COc1cc(NS(=O)(=O)c2ccc(C)cc2C)cc(OC)c1OC`, the Potency was 20 µM (active).

For `CCn1c(N2CCN(S(=O)(=O)c3ccccc3C(F)(F)F)CC2)nc2ccccc21`, the “activity, negative = inhibition” value was -46.9%.

`Cc1c(NC(=O)c2ccc(-c3ccccc3)cc2)cccc1C(=O)O`: the Potency was 5.01 µM (active).

Take `CC1=[N+](C)c2ccc3ccccc3c2C1(C)C`: the “activity, negative = inhibition” value was -33.1%.

For `CN(CCOc1ccc(Cl)cc1)CC(=O)Nc1ccc(OC(F)(F)F)cc1`, the “activity, negative = inhibition” value is -33.4%.

Turning to `O=C(Nc1ccc2c(c1)OCO2)c1cc(-c2ccc(Br)cc2)on1`, the “activity, negative = inhibition” value was -34.7%.

As to `CSc1nc(Nc2ccc(C)cc2C)cc(-c2ccccc2)n1`, the “activity, negative = inhibition” value was -34.8%.

Take `[N-]=[N+]=CC(=O)C(Cc1ccccc1)N1C(=O)c2ccccc2C1=O` (stereo not drawn): the “activity, negative = inhibition” value was -32.3%.

On to `CC(C)c1ccc(NC(=O)c2cc(S(=O)(=O)N(C)C3CCCCC3)ccc2F)cc1`, for which the “activity, negative = inhibition” value was -32.3%.

As to `CCOC1=C2CN(S(=O)(=O)c3ccc(C)cc3)[C@H](c3ccccc3)C[C@@H]2N(S(=O)(=O)c2ccc(C)cc2)[C@H](c2cccc(C)c2)C1`, the “activity, negative = inhibition” value was -33.1%.

For `O=C(COc1ccc(F)cc1)Nc1ccc2nc(SCC(=O)N3CCOCC3)sc2c1`, the Potency is 25.1 µM (active).

Regarding `COc1cc(SC)ccc1C(=O)Nc1ccc(Br)cn1`, the Potency was 8.91 µM (active).

Regarding `C=CCN1CC[C@]23c4c5ccc(O)c4O[C@H]2/C(=N/NC(=O)c2ccccc2)CC[C@@]3(O)[C@H]1C5`, the “activity, negative = inhibition” value is -28.3%.

For `CN(c1ccccc1)S(=O)(=O)c1ccc(Cl)c(C(=O)Nc2nc3ccccc3[nH]2)c1`, the “activity, negative = inhibition” value was -40.3%.

As to `CCNc1nc2c(c(=O)n(Cc3ccccc3)c(=O)n2C)n1Cc1ccccc1`, the “activity, negative = inhibition” value is -32.7%.

As to `Cc1cc(S(=O)(=O)N2CCN(c3ccccc3F)CC2)ccc1-n1cnnn1`, the “activity, negative = inhibition” value is -37.1%.

As to `COc1ccc(CC(=O)N(Cc2ccccc2)c2ccc(C)cc2)cc1OC`, the “activity, negative = inhibition” value is -32.2%.

In the case of `CC(=O)N1CC=C2C(C#N)=C(N)C(C#N)(C#N)C(CCc3ccccc3)C2C1` (stereo not drawn), the “activity, negative = inhibition” value was -30%.

With `O=C(COC(=O)c1ccco1)Nc1ccc2[nH]c(=O)[nH]c2c1`, the “activity, negative = inhibition” value is -32.9%.

In the case of `COc1ccccc1-c1noc(-c2ccc(N3CCN(c4ccccc4)CC3)c([N+](=O)[O-])c2)n1`, the “activity, negative = inhibition” value is -38.3%.

On to `CCOc1cc(-c2c(C#N)c(=O)[nH]c3c2c(C)nn3-c2ccc(F)cc2)ccc1O`, for which the “activity, negative = inhibition” value is -34.3%.

Consider `Cc1nc(NC(=O)c2cc3ccccc3o2)sc1C`, for which the Potency was 17.8 µM (active).

As to `COC(=O)c1ccc(COc2ccc(/C=N/NC(N)=S)cc2)o1`, the “activity, negative = inhibition” value is -33%.

For the compound `CS(=O)(=O)c1ccc(C(=O)Nc2cccc(-c3nc4ccccc4[nH]3)c2)cc1`, the “activity, negative = inhibition” value is -32.3%.

On to `O=C(O)c1ccc(N/N=C/c2cc(Br)cs2)cc1`, for which the Potency is 11.2 µM (active).

In the case of `Cc1ccc(OCC(=O)Nc2ccc3c(c2)nc(CCNC(=O)c2ccco2)n3C)cc1`, the “activity, negative = inhibition” value is -39.6%.

For the origin of these results see PubChem BioAssay AID1347131 (National Center for Advancing Translational Sciences (NCATS), 2019).
